Screening results: PubChem, several laboratories
Shown is part of a subset that was picked to be rich in hits.
RmlC RmlD mix: inhibitors of RmlC and RmlD coupled enzymes; AID 1532; inhibition, % at 5.5 µM; RmlC/RmlD coupled enzyme inhibition, 384-well mixture HTS; 0.39% of 110,000 active; in the data active = inhibition above about 30%, passing the limit was not always enough; inconclusive = no clear call, values can overlap the other calls
HIV RNase H inh-1: blocks HIV-1 RNase H cleavage of RNA/DNA duplex | P04585 | RT-RNase H RNA/DNA duplex cleavage, fluorescence | inhibition, % at 10 µM | 1.9% of 65,000 active; in the data active = inhibition above about 50%
HIV RNase H inh-2: confirmation of HIV-1 reverse transcriptase RNase H inhibitors | shares compounds with HIV RNase H inh-1 | Recombinant RT RNase H, fluorescent RNA/DNA duplex cleavage | inhibition, % at 10 µM | 39% of 1,000 active; in the data active = inhibition above about 48%; inconclusive = no clear call, values can overlap the other calls
Numbers without * were called inactive.

Screening Cc1ccc(NC(=S)N2CCN(C3CCCCC3)CC2)cc1 returned RmlC RmlD mix -6.
For CN1/C(=N\O)c2cccc3cccc1c23 the results were RmlC RmlD mix 16, HIV RNase H inh-1 61* and HIV RNase H inh-2 2.
`CC1(C)CC(=O)C=C(c2cccs2)C1` gave RmlC RmlD mix 9.
Screening COc1ccc(CN=Cc2c(C(F)(F)F)[nH][nH]c2=O)cc1 returned RmlC RmlD mix 1.
`CCn1c(=O)cc(SCC(=O)NCCN2CCN(Cc3ccccc3)CC2)c2ccccc21` gave RmlC RmlD mix 4 and HIV RNase H inh-1 0.
For CCCN(CCC)S(=O)(=O)c1ccc(C(=O)Nc2nnc(-c3cc(OC)cc(OC)c3)o2)cc1 the results were HIV RNase H inh-1 53* and HIV RNase H inh-2 -11.
For Cc1cc(C)n(CCOc2ccc(Cl)cc2Cl)n1 the results were RmlC RmlD mix -19 and HIV RNase H inh-1 -17.
For O=C1C(Cl)=C(N2CCCCC2)C(=O)N1c1ccccc1Cl the results were RmlC RmlD mix -5, HIV RNase H inh-1 72* and HIV RNase H inh-2 40.
Screening CCCCn1c(CN2C(=O)c3ccccc3C2=O)nc2ccccc2c1=O returned RmlC RmlD mix 14, HIV RNase H inh-1 90* and HIV RNase H inh-2 54*.
`Nc1c(C(=O)Nc2ccc(F)cc2)sc2nc(-c3ccco3)ccc12` gave RmlC RmlD mix 14, HIV RNase H inh-1 89* and HIV RNase H inh-2 40.
NC(=O)c1oc2ccccc2c1NC(=O)c1nc2ccccc2s1 was read as RmlC RmlD mix -5 and HIV RNase H inh-1 5.
`CCCCNC(=O)c1c(N)n(Cc2ccc3c(c2)OCO3)c2nc3ccccc3nc12` gave RmlC RmlD mix -101.
For CC(C)CNc1c(N)c(=O)oc2ccccc12 the results were RmlC RmlD mix -10.
`CCCCc1cc(=O)oc2c(CN(C)C)c(O)c(Cl)cc12` gave RmlC RmlD mix 70* and HIV RNase H inh-1 -10.
Screening CC(C)C(=O)Nc1cccc(C(=O)Nc2nccs2)c1 returned RmlC RmlD mix -1 and HIV RNase H inh-1 -29.
`C=CCSc1nc2c(c(=O)[nH]c(=O)n2C)n1CC` gave RmlC RmlD mix 3, HIV RNase H inh-1 69* and HIV RNase H inh-2 75*.
`Cc1ccc(-c2cc(-c3ccccc3)[nH]c(=S)c2C#N)cc1` gave RmlC RmlD mix 0.
`CCN(Cc1ccccc1)S(=O)(=O)c1ccc(C(=O)Nc2nnc(-c3ccccc3OC)o2)cc1` gave HIV RNase H inh-1 78* and HIV RNase H inh-2 62*.
For Cc1ccc(-c2nnc(CSc3nc(C(C)C)nc4sc(C)c(C)c34)o2)cc1 the results were RmlC RmlD mix -13.
`Cc1ccsc1/C=c1\sc2ncnn2c1=O` gave RmlC RmlD mix -2 and HIV RNase H inh-1 2.
N#Cc1c(N)sc(=S)c2c1CCN(Cc1ccccc1)C2 was read as RmlC RmlD mix 119*, HIV RNase H inh-1 66* and HIV RNase H inh-2 35.
Screening CC(=O)c1cccc(NC(=O)CSc2nnc(-c3ccc(S(=O)(=O)N4CCCC4)cc3)o2)c1 returned RmlC RmlD mix 7 and HIV RNase H inh-1 21.
For Cc1ccc2nc(SCc3nnc(-c4ccccc4Br)o3)[nH]c2c1 the results were RmlC RmlD mix 9.
Screening CCCCCn1c(N)c(C#N)c2nc3ccccc3nc21 returned RmlC RmlD mix -11 and HIV RNase H inh-1 -6.
Screening CCOc1ccccc1N1CCN(S(=O)(=O)c2cccs2)CC1 returned RmlC RmlD mix -6 and HIV RNase H inh-1 -9.
For CC1CC(C)CN(C(=O)CSc2nnc(-c3ccc(Cl)s3)o2)C1 (stereo unspecified) the results were RmlC RmlD mix 7 and HIV RNase H inh-1 15.
O=C(CSc1ccc2nnc(-c3ccc(Cl)cc3)n2n1)N1CCN(c2ccccc2)CC1 was read as HIV RNase H inh-1 60* and HIV RNase H inh-2 48.
`CC(C)CCn1c(Br)nc2c1c(=O)n(CC(N)=O)c(=O)n2C` gave RmlC RmlD mix -9 and HIV RNase H inh-1 -5.
CCC(NC(=O)OC(C)(C)C)C(=O)Oc1cc(C)cc2oc(=O)c3c(c12)CCC3 (stereo unspecified) was read as RmlC RmlD mix -6.
For Cc1cc(OCC(=O)NCCCN2CCOCC2)cc(C)c1Cl the results were RmlC RmlD mix 4 and HIV RNase H inh-1 3.
`Cc1ccc(C)c(Cn2c(=O)n(CCC(=O)NCc3ccco3)c(=O)c3ccccc32)c1` gave HIV RNase H inh-1 75* and HIV RNase H inh-2 48.
For S=C1NCCC12C(=S)Nc1ccccc12 (stereo unspecified) the results were RmlC RmlD mix -14.
Screening CCOC(=O)c1[nH]c2ccc(OC)cc2c1NC(=O)C(C)N1CCC2(CC1)OCCO2 (stereo unspecified) returned RmlC RmlD mix 27 and HIV RNase H inh-1 3.
`CC(=O)N1CCc2cc(S(=O)(=O)NC(Cc3ccccc3)C(=O)Nc3cc(C)ccn3)ccc21` (stereo unspecified) gave RmlC RmlD mix 3.
`CCCc1cc(C(=O)Nc2sc3c(c2C#N)CCC3)no1` gave HIV RNase H inh-1 61* and HIV RNase H inh-2 70*.
Screening Cc1ccc(S(=O)(=O)CCSc2nc(C)cc(C(F)(F)F)c2C#N)cc1 returned RmlC RmlD mix -4.
Screening CCOC(=O)c1c(-c2ccco2)csc1NC(=O)CSc1nnc(N)s1 returned RmlC RmlD mix -10.
For COC(=O)c1ccc(CSc2nc3c(cnn3-c3ccc(Cl)cc3)c(=O)[nH]2)o1 the results were RmlC RmlD mix 9, HIV RNase H inh-1 59* and HIV RNase H inh-2 18.
Screening CC(C(=O)Nc1ccccc1-c1ccccc1)N1CCN(C(=O)c2ccco2)CC1 (stereo unspecified) returned HIV RNase H inh-1 -10.
Cc1ccc(-n2c(N)c(C(N)=O)sc2=S)cc1 was read as RmlC RmlD mix -1, HIV RNase H inh-1 95* and HIV RNase H inh-2 64*.
`O=C(c1ccco1)N1CCN(C(=O)c2cc(-c3ccccn3)nc3ccc(Cl)cc23)CC1` gave RmlC RmlD mix -9, HIV RNase H inh-1 69* and HIV RNase H inh-2 1.
CSc1nc2sc3c(c2c2nnnn12)CCC3 was read as HIV RNase H inh-1 41.
For CC(=O)OCc1c(F)c(F)c(-n2nc(C)cc2C)c(F)c1F the results were RmlC RmlD mix 3 and HIV RNase H inh-1 3.
Screening COc1ccccc1NC(=O)C1=C(C)NC(SCC(=O)c2ccc(C)cc2)=C(C#N)C1c1ccco1 (stereo unspecified) returned HIV RNase H inh-1 59* and HIV RNase H inh-2 39.
`Cn1c(C(=O)NCc2ccccn2)cc2c(=O)n(C)c3ccccc3c21` gave RmlC RmlD mix 2 and HIV RNase H inh-1 -11.
`CCC(=O)c1cc2c(C)cc(=O)oc2c(C)c1OC` gave RmlC RmlD mix -4.
